This is an account of results in PubChem BioAssay (EPA / NIEHS).

Where “and” joins values, the source holds several entries; their conditions need not be identical. Equal entries are not always repeated. Results filed as inconclusive are left out. The source holds several records for some structures; these can differ, active in one and inactive in another. Calls of active or inactive are those of the source. How the source made its calls: active means hit-call score of the fitted dose curve at least 0.9, where 1 is the maximum; inconclusive means response in the unintended direction; inactive means score below 0.9.

As usually defined, the AC50 is the concentration at which the activity in the assay is half-maximal.

A short description of this assay: TOX21_p53_BLA_p2_viability: Viability Assessment in the Tox21 HCT-116 p53 Agonism Beta-lactamase Assay, Phase 2 (AID 2283591).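 Further: compound exposure lasted 16 h at 37 °C; actives lower the ATP signal meaning cytotoxicity.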 The source says:
TOX21_p53_BLA_p2 is a cell-based, single-readout assay that uses HCT116, a human intestinal cell line, […] in a 1536-well plate.TOX21_p53_BLA_p2_viability is an assay readout measuring cellular ATP content and detected with CellTiter-Glo Luciferase-coupled ATP quantitation.TOX21_p53_BLA_p2_viability used a type of viability reporter where loss-of-signal activity can be used to understand changes in the cell viability. Furthermore, this assay endpoint can be referred to as a secondary readout, because this assay has produced multiple assay endpoints where this one serves a viability function. To generalize the intended target to other relatable targets, this assay endpoint is annotated to the cell cycle intended target family, where the subfamily is cytotoxicity.
Thawing Method: Place 14 mL of pre-warmed thaw medium into a 15 mL of conical tub. Remove the vial of cells to be thawed from liquid nitrogen and thaw rapidly by placing at 37C in a water bath with gentle agitation for 1-2 minutes. Decontaminate the vial by wiping with 70% ethanol before opening in a biological safety cabinet. Transfer the vial contents drop-wise into 14 mL of thaw medium in a sterile 15-mL conical tub. Centrifuge cells at 900 rpm for 4 minutes and resuspend in thaw medium. Transfer contents to the T75 tissue culture flask containing Thaw Medium and place flask in a humidified 37C/5% CO2 incubator. Switch to growth medium at first passage.Propagation Method: Aspirate medium, rinse once in DPBS, add 0.25% Trypsin/EDTA and swirl to coat the cell evenly. Add an equal volume of Growth Medium to inactivate Trypsin after 2-3 minutes incubation at 37C. Centrifuge cells at 900 rpm for 4 minutes and resuspend in growth medium. Cell should be passage or fed at least twice a week.Assay Protocol: Harvest cells from culture in growth medium and resuspend in assay medium. 2.2 Dispense 4000 cells/5 uL/well into 1536-well black/clear bottom plates using a Multidrop dispenser. After the cells were incubated at 37C for 5 hours, 23 nL of compounds dissolved in DMSO were transferred to the assay plate by a PinTool resulting in a 217-fold dilution. Incubate the plates for 16 hours at 37C, 5% CO2. Add 1 uL of 6X LiveBLAzer FRET B/G (CCF4-AM) Substrate Mixture to each well using a BioRAPTR dispenser and incubate the plates at room temperature for 2 hours. Measure fluorescence intensity at 460 and 530 nm emission and 405 nm excitation by an Envision detector. Data is expressed as the ratio of 460nm/530nm emissions. Add 4 uL of Cell-titer Glo to each well using BioRAPTR and incubate the plates at room temperature for […]. For cell viability readout that measures cytotoxicity, 4 ul/well of CellTiter-Glo reagent was added into the assay plates using a Flying Reagent Dispenser. After 30 min incubation at room temperature, the luminescence intensity in the plates was measured using a ViewLux plate reader.
On to `O=Cc1ccccc1O`, for which the molecule was classed as inactive.
As to `COC(=O)c1cccc(C(=O)OC)c1`, the call was inactive.
The same measure, in the same setting: the same measure for `CCCCCC1CCC(=O)O1` (stereo not given): “inactive”; for `CCCCCCCC1CCCC1=O` (stereo not given): “inactive”.
The same measure, in the same setting: the same measure for `CCC(C)COC(=O)CC(C)C` (stereo not given): “inactive”; for `C#C[C@]1(O)CC[C@H]2[C@@H]3CCc4cc(O)ccc4[C@H]3CC[C@@]21C`: “inactive”; for `CCCCCCCCCCCCCCCCCC(=O)OCCCCCCCCCCCCCC(C)C`: “inactive”.
Same read-out and setting: the entry for `CCO[Si](CC)(OCC)OCC` is “inactive”; for `CCCCCCC(C)O` (stereo not given) it is “inactive”; for `c1ccc(OCCOc2ccccc2)cc1` it is “inactive”.
On to `COc1ccc(OC)cc1`, for which the molecule was called inactive.
Same read-out and setting: the same measure for `CC(=O)Oc1c(C)c(C)c2c(c1C)CC[C@@](C)(CCC[C@H](C)CCC[C@H](C)CCCC(C)C)O2`: “inactive”.
As for `Cc1cc(O)c2c(c1)C(=O)c1cc(O)cc(O)c1C2=O`, the result was inactive.
Still for that read-out and setting: the same measure for `CC(C)COC(=O)c1ccccc1`: “inactive”.
As for `C=CCOC(=O)/C=C\C(=O)OCC=C`, the call was inactive.
Take `C=C/C(C)=C/C/C=C(\C)CCC=C(C)C`: the molecule was called inactive.
On the same count and under the same terms, the entry for `C[Si]1(C)N[Si](C)(C)N[Si](C)(C)N1` is “inactive”; for `CC1(C)CC(N)CC(C)(CN)C1` (stereo not given) it is “inactive”; for `CC(=O)Nc1cc(S(=O)(=O)O)cc2cc(S(=O)(=O)O)c(N=Nc3ccccc3)c(O)c12` it is “inactive”.
The same measure, in the same setting: the entry for `C=C1CC/C=C(\C)CC[C@@H]2[C@@H]1CC2(C)C` is “inactive”.
Consider `CC/C(=C(\c1ccccc1)c1ccc(OCCN(C)C)cc1)c1ccccc1`, for which the call was inactive; the AC50 is 33.7 µM (active) and 69.5 µM (active) and 35.2 µM (active).
With `FC(F)(F)c1ccc(Cl)c(Cl)c1`, the result was inactive.
The same measure, in the same setting: the same measure for `CC(C)(C)C1CCC(O)CC1` (stereo not given): “inactive”.
The same measure, in the same setting: the same measure for `CCCCCCCCCCCCS`: “inactive”; for `CC(C)(CO)CO`: “inactive”; for `CCC(=O)OC(C)(C)C1CC=C(C)CC1` (stereo not given): “inactive”.
On to `CCCCCc1cccc(=O)o1`, for which the molecule was called inactive.
Regarding `CC1=CC(C)C(C=O)C(C)C1` (stereo not given) (tested in a mixture with another compound), the outcome was inactive.
Same read-out and setting: the entry for `C=C(C)C(N)=O` is “inactive”.
Still for that read-out and setting: the entry for `COc1ccccc1O` is “inactive”; for `C=CC(O)CCCCC` (stereo not given) it is “inactive”; for `CC(C)OB(OC(C)C)OC(C)C` it is “inactive”.
Consider `NC(=O)NC(N)=O`, for which the call was inactive.
The same measure, in the same setting: the same measure for `NCCN1CCNCC1`: “inactive”; for `CN1CCc2cccc3c2[C@H]1Cc1ccc(O)c(O)c1-3`: “inactive”; for `CC1=CCC(C(C)(C)O)CC1` (stereo not given): “inactive”.
On to `CC(CO)c1ccccc1` (stereo not given), for which the call was inactive.
For `CCCCCCOc1ccc(O)cc1`, the AC50 was 45.6 µM (active).
As to `C=C(C)C(=O)OCCC[Si](OC)(OC)OC`, the result was inactive.
